Source: PubChem BioAssay
Most compounds without a hit are left out; they make up all but 11% or so of the library.
RORg inh: inhibitors of mouse ROR gamma transcriptional activity; P51450; Drosophila S2 Gal4-RORgamma UAS-luciferase reporter, 20 h; Potency, µM (highest dose often 53.6 µM), without a hit: at the highest dose activity change, negative = inhibition, actives largely listed as inhibitors; 310,000 tested, 5.4% active; AID 2551; note: potency is the fitted concentration of half-maximal effect; % is set by controls: 0 for no effect and ±100 for the full control effect; nearly all actives have a fitted effect of over 60% in size
Target sequence (P51450 whole entry, looked up, the tested form may be a part): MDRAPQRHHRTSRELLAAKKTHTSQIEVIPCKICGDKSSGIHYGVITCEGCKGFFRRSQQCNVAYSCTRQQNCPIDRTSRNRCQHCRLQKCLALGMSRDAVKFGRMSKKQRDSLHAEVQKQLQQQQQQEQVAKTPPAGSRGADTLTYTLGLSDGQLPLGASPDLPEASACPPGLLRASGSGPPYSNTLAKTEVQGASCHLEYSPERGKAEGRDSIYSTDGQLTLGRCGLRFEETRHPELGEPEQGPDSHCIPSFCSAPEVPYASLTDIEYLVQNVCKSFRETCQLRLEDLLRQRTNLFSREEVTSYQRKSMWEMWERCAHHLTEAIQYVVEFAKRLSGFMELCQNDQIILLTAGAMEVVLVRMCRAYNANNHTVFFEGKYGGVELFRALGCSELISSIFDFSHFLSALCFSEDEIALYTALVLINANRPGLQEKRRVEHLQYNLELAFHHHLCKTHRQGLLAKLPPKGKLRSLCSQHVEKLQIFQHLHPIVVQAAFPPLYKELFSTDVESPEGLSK
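Luciferase reporter read in Schneider cells carrying Gal4-RORγ (mouse) and UAS-Photinus luciferase; cells given compound 1 h before 700 uM copper sulfate induction, then incubated 20 h at ambient temperature.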
VP16 counter: counter-screen for ROR gamma inhibitors: Gal4-VP16 reporter; AID 2546; Potency, µM (top dose mostly 53.6 µM), for the others: at the highest dose activity, negative = inhibition, actives largely listed as inhibitors; 310,000 tested, 3.5% active; Drosophila S2 Gal4-VP16 UAS-luciferase, luminescence, 20 h;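 note: Gal4-VP16 expression switched on by copper sulfate through the metallothionein promoter; potency is the fitted concentration of half-maximal effect; % is set by controls: 0 for no effect and ±100 for the full control effect; nearly all actives have a fitted effect of over 50% in size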
SW480 rereplic: DNA re-replication induction in SW480 cells | SW480 DNA re-replication, Hoechst DNA content imaging, 48 h | 340,000 tested, 1.8% active | Potency, µM (titrated, usually from 46.1 µM), without a hit: top-dose re-replication activation, most hits filed as activators; note: potency is the fitted concentration of half-maximal effect; % of control where 0% means no effect; nearly all actives have a fitted effect of over 55% in size
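Hoechst fluorescence of nuclei (405 nm excitation, 500-530 nm emission) measured by plate-scanning imager after 48 hr compound exposure at 37 C; re-replication scored as increased number of nuclei with elevated intensity.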
IL-1B inflam inh: inhibitors of inflammasome signaling (IL-1 beta secretion). 360,000 tested, 4.7% active. activity change, % at 57.5 µM. THP-1 LPS/ATP IL-1B secretion, AlphaLISA, 16 h; hits give low values. AID 743279; in the data active = activity change below about -50%; inconclusive = mostly about -30% to -49%; note: % is set by controls: 0 for no effect and ±100 for the full control effect
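THP-1 cells pretreated 1 hr with compounds (up to 57.5 uM final), then stimulated with LPS (250 ng/mL final) plus ATP (1.25 mM final); secreted IL-1B measured by AlphaLISA after 16 hr, decreased signal indicating inhibition.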
MCF10A rerep: inducers of DNA re-replication in MCF 10A breast cells | 350,000 tested, 2.9% active | MCF 10A DNA re-replication, Hoechst nuclear intensity, 48 h | AID 624296 | Potency, µM (highest dose often 46.1 µM), for the others: top-dose activity, positive = re-replication, actives largely listed as activators; note: potency is the fitted concentration of half-maximal effect; % of control where 0% means no effect; nearly all actives have a fitted effect of over 50% in size
* hit, by the source's call; ? = inconclusive; . = not tested or not shown; [ ] = remark or other dose. Unless noted, calls come from the whole dose curve; as a rule, active = well fitted curve in the direction sought with a large enough effect; inconclusive = small, poorly fitted or top-dose-only effect, or another doubt; inactive = no such curve, though single readings can be large; an effect the other way counts as inactive or inconclusive.

SMILES	RORg inh	VP16 counter	SW480 rereplic	IL-1B inflam inh	MCF10A rerep
CCOC(=O)C1=C(COC(=O)CCS(=O)(=O)c2ccc(C)cc2)NC(=O)NC1C (stereo unspecified)	.	.	?	-80*	18%
CCN(Cc1ccccc1)C(=O)COC(=O)[C@@H]1CCCN1C(=O)c1cccs1	.	.	2%	-6	15%
CN1CCN(CCC(=O)N2c3ccccc3Sc3ccc(Cl)cc32)CC1	?	-7%	-10%	-28	16%
O=c1oc(-c2ccc(Cl)cc2[N+](=O)[O-])nc2ccccc12	.	.	.	55	.
Cc1ccc2cc(/C=N/Nc3nc4ccccc4[nH]3)c(Cl)nc2c1	4.5µM*	1.3µM*	1%	34	1%
O=S(=O)(CC(CN1CCOCC1)N1CCOCC1)c1ccccc1 (stereo unspecified)	-12%	13%	6%	0	-10%
CC(C)NC(=O)N1Cc2cc(C(=O)NC3CCCC3)nc(-c3cccc(-c4cccnc4)c3)c2[C@@H]1CCO	.	.	.	-13	.
C#CCOCCOCCOCCNc1nc(N2CCN(C(=O)CCCCCCCCCCNC(=O)[C@H](CCCCN)n3cc(C[C@@H](C)CC)nn3)CC2)nc(N2CCN(C(=O)CCCCCCCCCCNC(=O)[C@H](CCCN=C(N)N)n3cc(C[C@@H](C)CC)nn3)CC2)n1	.	.	2%[9.22 µM]	-52*	16µM*
O=C(COc1cccc2ccccc12)Nc1nc2ccccc2[nH]1	10µM*	11µM*	1%	23	-2%
O=C(Cc1ccc(S(=O)(=O)N2CCOCC2)s1)N1CCN(c2cccc(C(F)(F)F)c2)CC1	45%	?	0%	8	13%
Cc1cc(C)c(COCc2cc(/C=N/O)c(C)cc2C)cc1/C=N/O	-43%	-29%	1%	-83*	-3%
Cc1ccc(/C=C\c2nccc3c2[nH]c2ccccc23)cc1	0.63µM*	3.2µM*	21µM*	-26	9.2µM*
c1ccc(CNc2nc(N3CCN(Cc4ccccc4)CC3)nc3ccccc23)cc1	-13%	1%	?	.	7.3µM*
CCc1ccccc1NC(=O)COC(=O)C1C2CC3OC(=O)C1C3C2 (stereo unspecified)	?	2%	-21%	25	-16%
Cc1c(C(=O)OCC(=O)NC(=O)NC2CCCCC2)cccc1[N+](=O)[O-]	.	.	-15%	-67*	8%
O=C(O)c1cccc(NC(=S)NC(=O)c2ccc3ccccc3c2)c1	10µM*	7.1µM*	-11%	43	3%
CCOc1ccc(CN2CCN(C(=O)c3cccc4ccccc34)CC2)cc1	22%	15%	-43%	-83*	5%
Cc1ccc(NC(=O)C2CCCN(S(=O)(=O)c3cccc4nonc34)C2)cc1 (stereo unspecified)	-8%	1%	0%	9	-7%
Cc1nc2ncccn2c1-c1csc(Nc2cccc(C(=O)O)c2)n1	11%	0%	-54%	19	2%
CCC1CCCCN1CCCNC(=O)c1ccc2nc(N3CCC(C)CC3)sc2c1 (stereo unspecified)	-34%	18%	18µM*	?	20%
Cc1c(Cl)cccc1NC(=O)CNC(=O)C1CC(=O)N(C2CCCC2)C1 (stereo unspecified)	.	.	-4%	31	1%
COc1ccc(Oc2ncc3nc(-c4cc(F)cc(F)c4)c(=O)n(CCC#N)c3n2)cc1	7%	10%	.	.	.
Oc1[nH]c2ccccc2c1N=Nc1nc(Nc2ccccc2)nc(N2CCOCC2)n1	-8%	-2%	-20%	?	?
Cc1cc(C)cc(C(O)c2ncc(-c3ccccc3C)[nH]2)c1 (stereo unspecified)	.	.	.	-9	.
COc1ccc(S(=O)(=O)N(C)C)cc1NCC(=O)Nc1ccc(F)cc1F	30%	-15%	-3%	10	0%
SMILES	RORg inh	VP16 counter	SW480 rereplic	IL-1B inflam inh	MCF10A rerep
COc1ccc(-c2n[nH]c(=S)n2/N=C/C=C/c2ccccc2OC)cc1	7.1µM*	?	?	0	4.6µM*
CN(C)c1ccc(CNc2nc3ccccc3n2C)cc1	.	.	.	-12	.
O=C(C[n+]1ccc(C(=O)c2ccccc2)cc1)Nc1ccc(C(F)(F)F)cc1	27%	-1%	8%	-60*	?
CCOC(=O)c1sc(N/N=C/c2ccc(N(C)C)cc2)nc1C	?	11µM*	?	1	?
COc1cc(SC#N)ccc1N=Cc1c(C)[nH]n(-c2cccc3ccccc23)c1=O	?	?	0%[9.22 µM]	-76*	?
CCCNC(=O)C1(C)CCN(C(=O)c2cccc(C(F)(F)F)c2)C1 (stereo unspecified)	.	.	.	6	.
CC1(C)Cc2c(sc3c2c(=N)n(Cc2ccco2)c(=O)n3CC(=O)Nc2ccccc2)CO1	22%	-3%	12%	-51*	2%
COC(=O)NC(CC(C)=O)c1ccc(F)cc1 (stereo unspecified)	26%[10 µM]	3%[10 µM]	.	.	.
O=C1/C(=C/c2ccc([N+](=O)[O-])cc2)C=C(c2ccccc2)N1c1ccc(O)cc1	26%	-2%	?	-99*	18µM*
CCCNc1c(NS(=O)(=O)c2ccc(C3CCCCC3)cc2)c(=O)oc2ccccc12	1%	-23%	?	?	12µM*
COc1ccc(-c2cc(-c3ccc(O)cc3)nc(N)c2C#N)cc1	-3%	10%	22%	-12	?
CC(C)(C)OC(=O)NCCCCCNC(=O)c1nc[nH]c1C(=O)NCCCCCNC(=O)OC(C)(C)C	.	.	3%	19	?
O=C1c2ccccc2OC2(C=Cc3ccccc3O2)N1Cc1ccccc1 (stereo unspecified)	27%	8%	?	0	13µM*
COCOCCn1cc(CN2CCS(=O)(=O)N(Cc3ccc(-c4ccc(OC)cc4)cc3)C(C)C2=O)nn1 (stereo unspecified)	.	.	.	-3	.
Cc1nnc(SCC(=O)NCC2COc3ccccc3O2)s1 (stereo unspecified)	.	.	-6%	12	-2%
COc1ccc(N2CCN(c3cc(C)c4ccc(C)cc4n3)CC2)cc1	18%	5%	6%	-12	21µM*
CN(CC(=O)Nc1cccc(S(=O)(=O)N2CCCC2)c1)CC(=O)Nc1ccc(Cl)c(C(F)(F)F)c1	.	.	?	-66*	?
O=C(c1ccccc1NS(=O)(=O)c1ccc(Br)cc1)N1CCOCC1	-5%	5%	-1%	-53*	1%
C=CC[n+]1c(/C=C/c2ccc(OC(C)=O)c(OC)c2)ccc2ccccc21	-41%	-35%	-27%	-99*	-8%
CN[C@H](C)CCC=C(C)C	2%	-11%	3%	.	24µM*
CCCCn1c(N)c(N(CC)C(=O)CN2C(=O)NC(C)(c3ccccc3)C2=O)c(=O)[nH]c1=O (stereo unspecified)	.	.	-7%	-3	2%
O=C(NC1CCN(C(=S)Nc2ccccc2Cl)CC1)C1CCCCC1	-14%	-9%	-2%	27	3%
COC(=O)C1=C(C)N(Cc2ccccc2)C(=NCCN2CCOCC2)N[C@H]1CCc1ccccc1	-14%	-6%	-10%	-18	0%
